Data from PubChem BioAssay.
Values without a mark were called inactive. Active and inactive are the calls of the source.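 Rule for the calls: active = inhibition above the hit cutoff set in the earlier primary screen (cut at about 27% in these data); inactive = the rest.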

These molecules were tested against Protein phosphatase methylesterase 1 (Homo sapiens) (UniProt Q9Y570) (assay: human PME-1 methylesterase inhibition confirmation – biochemical, fluorescence polarization, FP-Rh probe, triplicate (AID 2171;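 note: 0% = enzyme with DMSO and 100% = wells lacking PME-1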)). Settings: recombinant PME-1, FP-Rh probe fluorescence polarization; at 5.9 µM; hits give high values.
Protein phosphatase methylesterase 1 (Homo sapiens), sequence (Q9Y570 whole entry, looked up): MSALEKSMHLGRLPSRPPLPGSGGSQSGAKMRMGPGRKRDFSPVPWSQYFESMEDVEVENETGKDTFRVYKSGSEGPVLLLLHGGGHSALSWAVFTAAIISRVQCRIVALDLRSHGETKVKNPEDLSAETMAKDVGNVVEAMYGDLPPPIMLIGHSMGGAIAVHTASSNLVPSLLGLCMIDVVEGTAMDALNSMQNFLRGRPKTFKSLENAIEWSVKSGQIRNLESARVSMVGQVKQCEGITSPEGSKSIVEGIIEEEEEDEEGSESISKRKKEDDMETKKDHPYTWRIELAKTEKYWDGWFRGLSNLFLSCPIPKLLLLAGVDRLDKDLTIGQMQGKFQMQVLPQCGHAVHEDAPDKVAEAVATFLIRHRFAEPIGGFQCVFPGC

Compound	inhibition
Cc1ccc(/C=N/Nc2ccnc3cc(Cl)ccc23)c(C)c1	53.3% (active)
CCn1c(CSc2nnc(-c3ccncc3)n2CCOC)nc2cc(C(=O)O)ccc21	51.1% (active)
O=C(O)CCNc1ccc(NCCC(=O)O)c2c1C(=O)c1ccccc1C2=O	16.7%
Nc1nonc1-n1nnc(C(=O)N/N=C/c2c[nH]c3ccccc23)c1-c1ccccc1	25.4%
O=C(NC(C(=O)N/N=C/c1cc([N+](=O)[O-])ccc1O)c1n[nH]c(=O)c2ccccc12)c1ccccc1 (centres undefined)	58.3% (active)
COCCN=c1scc(-c2cc(OC)c(OC)c(OC)c2)n1/N=C/c1c(C)[nH]c2ccccc12	18.7%
Cc1c(O)ccc(/C(Cc2ccc3ccccc3n2)=N\O)c1O	53.5% (active)
CC1=CN2C(=N)/C(=C/c3ccc([N+](=O)[O-])o3)C(=O)N=C2S1	-6.58%
CCOC(=O)c1c(C)[nH]c(C2=NNC(=Nc3ccc(OCC)cc3)SC2)c1C	18.9%
CCO[C@@H]1OC(C(=O)N2CCN(Cc3ccccc3)CC2)=C[C@H](c2cn(C(C)=O)c3ccccc23)[C@H]1CCCO	75.4% (active)
Cc1cccnc1Nc1nc(-c2ccc(O)c(O)c2)cs1	14.8%
COc1ccc(NC(=O)c2c[nH]n3c(=O)cc(C4CCN(C(=O)OC(C)(C)C)CC4)nc23)cc1Cl	25.1%
CCN(CC)C(=O)c1csc(Nc2cccc3ccccc23)n1	23.8%
COc1cccc(Oc2ccc(S(=O)(=O)N3CCCC3)cc2[N+](=O)[O-])c1	21.4%
CCOc1cccc(/C=C/c2ccc3cccc(O)c3n2)c1O	26.6% (active)
Cc1ccc2nc(-c3sc4nc(C)cc(C)c4c3N)[nH]c2c1	18.2%
Nc1ccc2nc3c(=O)n(CCc4ccccc4)c(=O)[nH]c3nc2c1	51.2% (active)
CCn1c(CSc2n[nH]c(N)n2)nc2cc(C(=O)O)ccc21	33.5% (active)
Nc1c(C(=O)Nc2ccc(F)cc2)sc2nc(-c3ccco3)ccc12	49.6% (active)
CC(C)N(C(=O)Nc1ccc2nsnc2c1)C(C)C	20.8%

Compound	inhibition
Cn1c(=O)c(NCCc2ccccc2)c2c3c(cccc31)C(=O)c1ccccc1-2	177% (active)
c1ccc2sc(Nc3nc4cc5c(cc4s3)OCO5)nc2c1	49.7% (active)
O=C1c2cccc3c(N4CCCCC4)ccc(c23)C(=O)N1c1cccc(O)c1	-13.8%
O=C(N/N=C/c1c[nH]c2ccccc12)c1ccc([N+](=O)[O-])cc1Cl	20.6%
COc1ccc(S(=O)(=O)N(C)C)cc1NC(=O)Cc1c[nH]c2ccccc12	85% (active)
c1cc2c3c(cccc3c1)NC1(CCC3(CC1)Nc1cccc4cccc(c14)N3)N2	0.95%
COc1ccc2noc3c2c1C(=O)c1ccccc1-3	22.2%
O=C(c1cccs1)N1CCC(c2nc3c(nnn3Cc3ccccc3Cl)c(=O)[nH]2)CC1	25.4%
COc1cc(/C=C2/C(=O)c3cccc([N+](=O)[O-])c3C2=O)c(Br)cc1O	16.7%
O=[N+]([O-])c1cccc(N/N=C/c2cccc(O)c2O)c1	32.9% (active)
CCn1c(CSc2nnc(-c3ccncc3)n2C)nc2cc(C(=O)O)ccc21	51.5% (active)
CCC(=Nc1ccc(N)cc1)C1=C(O)C(C(=O)OC)C(C)(C)CC1=O (centres undefined)	2.34%
Cc1[nH]c2c(C(=O)N3CCCC(CCC(=O)NCc4ccccc4F)C3)cccc2c1C (centres undefined)	39.7% (active)
Brc1ccc(-c2ccc(C3Nc4cccc5cccc(c45)N3)o2)cc1	24.1%
Nc1c(Cl)cc(-c2[nH]c3cc(C(=O)NCCO)ccc3c(=O)c2O)cc1Cl	-9.64%
Cc1onc(NC(=O)NC(=O)c2c(Cl)cccc2Cl)c1Br	17.4%
COc1cc(/C=N/NC(=O)c2cc3c(ccc4ccccc43)o2)cc(OC)c1O	29% (active)
COc1cccc(N=Nc2c(=O)[nH]n3c(=O)c4c([nH]c23)CCC4)c1	36.8% (active)
CC(C)Oc1ccc(S(=O)(=O)N2CCCCC2)cc1NC(=O)CN1C(=O)NC(C)(c2ccccc2)C1=O (centres undefined)	42.6% (active)
